Rows were chosen to be rich in hits. Some 5.7% of all compounds tested hit in one or more screens of this group.
NR3A LBD binder: binders of NR3A ligand-binding domain, primary screen, biophysical, differential scanning fluorimetry, uHTS; NR3A LBD differential scanning fluorimetry, Tm shift; 0% = protein alone, 100% = glycine-bound protein; Tm shift relative to glycine control, % at 25 µM; hit rate 2.5% among 340,000; Glutamate receptor ionotropic, NMDA 3A (GRIN3A) ligand-binding domain;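 active means melting temperature shift of at least 10% of the positive control shift, at one fixed dose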
rCAG binder: binders of r(CAG) RNA repeats, primary screen, biochemical, fluorescence; inhibition, % at 3 µM; AID 651821, 2012; r(CAG) RNA repeat, TO-PRO-1 dye displacement fluorescence; hit rate 1.3% among 370,000;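 active means inhibition above the plate cutoff, the mean of all test compounds on that plate plus 3 SD, cut at about 35% in these data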;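 further: higher means more dye released from RNA so lower well fluorescence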
MPTP block: mitochondrial permeability transition pore inhibitors, primary screen, biochemical, isolated mouse mitochondria, absorbance | Ca2+ swelling absorbance, 30 min | inhibition, % at 10 µM | hit rate 1.4% among 360,000 | AID 602449, 2012;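 active means inhibition of 50% or more, scaled per plate between neutral and stimulator controls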
Myeloid diff MLP: induction of myeloid progenitor differentiation, primary screen, cell-based, flow cytometry, MLPCN library; hit rate 1% among 360,000; AID 624256, 2012; calls only at 10 µM; ER-HoxA9 myeloid progenitors, lysozyme-GFP differentiation;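 active means normalized GFP-positive differentiation at or above the plate's own cutoff, the solvent-only control mean plus 3 SD; inconclusive means no clear call, values can overlap the other calls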;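 further: cells exposed to compound for four days before flow analysis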
FAS TE block: FAS thioesterase domain inhibitors, primary screen, biochemical, fluorescence intensity, uHTS. Fatty acid synthase (Homo sapiens), P49327. recombinant FAS-TE, OMFH fluorogenic substrate, fluorescence endpoint. inhibition, % at 15 µM. hit rate 0.67% among 360,000. AID 602261, 2012;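 active means compounds whose normalised, plate-corrected inhibition of enzyme fluorescence in the single-dose primary screen is 50% or more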
Numbers stand for hits; . = inactive; ? = inconclusive; / = no result given; + = active, no number.

SMILES	NR3A LBD binder	rCAG binder	MPTP block	Myeloid diff MLP	FAS TE block
CC(C)(C)NC(=O)C[C@H]1C[C@H](C(=O)N2CCOCC2)[C@@]2(CCC3CCCC3)c3[nH]c4ccc(Cl)cc4c3CCN2C1=O	.	/	.	.	89
CC1CCN(c2ccc([N+](=O)[O-])cc2C(=O)N2CCOCC2)CC1	.	.	.	.	.
Cc1ccc(C(C)(C)C)cc1S(=O)(=O)Nc1nc2ccccc2nc1Cl	.	63	.	.	.
CCOC(=O)C1=C(C(=O)OCC)C2N(Cc3ccc(C#N)cc3)c3ccccc3[C@@]23C[C@@H](C(=O)OC)N(S(=O)(=O)c2ccc(C#N)cc2)C3=N1 (stereo not given in full)	/	.	/	/	/
Cn1c(CNC(=O)c2ccco2)nnc1SCC(=O)Nc1ccccc1Cl	12.8	.	.	.	.
CC(=O)c1c(C)oc2ccc(N(C(C)=O)S(=O)(=O)c3cccc([N+](=O)[O-])c3)cc12	.	.	.	.	.
O=C(N/N=C/c1cccs1)c1ccc(NC(=O)c2ccccc2Cl)cc1	18	.	.	.	.
Cc1cc(N2CCNC[C@@H]2C)ccc1N1CCS(=O)(=O)CC1	/	.	/	/	/
CC1CC(C)CN(C(=O)C(C)N2CCN(S(=O)(=O)c3cccs3)CC2)C1 (stereo not given)	.	.	.	.	.
COc1ccc2cc(/C=N/NC(=O)CN(c3ccccc3C)S(=O)(=O)c3ccccc3)c(Cl)nc2c1	11	.	.	?	.
COc1cccc(Nc2nc(-c3sc(NC(=O)CC(C)C)nc3C)cs2)c1	.	.	.	.	.
O=C(Nc1cc2c(cc1Cl)OCCO2)c1ccco1	.	.	.	.	.
COc1ccc(-c2sc3ccc(OC)cc3c2C#Cc2cncn2C)cc1	.	.	.	+	.
Cc1cc(N)n(-c2ccccn2)n1	12	.	.	.	.
C[C@H](CO)N1C[C@H](C)[C@@H](CN(C)S(=O)(=O)c2cccs2)Oc2ccc(NC(=O)Nc3ccc(C(F)(F)F)cc3)cc2C1=O	23	.	.	.	.
CCSc1ccc2cc(OC)ccc2[n+]1CC	.	.	.	+	.
Cc1cc(Br)ccc1SCC(=O)OCC(=O)NC(C)c1ccccc1 (stereo not given)	.	.	.	.	.
COCCCNCCOc1ccccc1-c1ccccc1	.	.	.	.	.
O=[N+]([O-])c1ccccc1S(=O)(=O)Nc1cccc(-c2ccc(N3CCOCC3)nn2)c1	.	.	.	.	.
CCOC(=O)C1=C(c2ccccc2)NC(=O)NC1c1cc(OC)c(O)c([N+](=O)[O-])c1 (stereo not given)	.	.	.	.	.
O=C(Nc1ccc2c(c1)CCCN2C(=O)c1cccs1)c1ccccc1	.	.	.	+	.
O=S(=O)(Nc1ccc(-n2cccc2)cc1)c1ccc(F)cc1	.	.	.	.	.
CCc1ccc(/C=C(\C#N)C(=O)NC2CCS(=O)(=O)C2)cc1 (stereo not given)	.	.	.	.	.
COc1ccccc1/C=C/C(=O)OCC(=O)NC1CCCCCCC1	.	.	.	.	.
N=C1/C(=C\c2ccc(OC(=O)c3ccccc3)cc2)C(=O)N=C2SC(N3CCOCC3)=NN12	.	42	.	.	.
SMILES	NR3A LBD binder	rCAG binder	MPTP block	Myeloid diff MLP	FAS TE block
COc1cc(/C=C(\C#N)c2nc3ccccc3o2)ccc1O	15	.	.	+	.
CCOC(=O)C1=C(c2ccccc2)N(C)C(=O)NC1c1ccc(OC(F)F)c(OC)c1 (stereo not given)	.	.	.	+	.
CCOc1ccc(-n2c(SCC(=O)c3ccc4ccccc4c3)nnc2-c2ccc(OC)cc2)cc1	/	.	/	/	/
CCCCN1CCN(C2=Nc3ccccc3Sc3ccccc32)CC1	/	.	/	/	/
C[C@H](CO)N1C[C@H](C)[C@@H](CN(C)S(=O)(=O)c2cccs2)Oc2ccc(NC(=O)Nc3ccccc3)cc2C1=O	.	.	.	.	.
COC(=O)c1ccc(NC(=O)c2sc3nc(-c4ccccc4)cn3c2C)cc1	28.2	.	.	.	.
CC(=O)Nc1ccc(-c2csc(NC(=O)CCCc3cccs3)n2)cc1	19	.	.	.	.
CCOc1ncccc1C(=O)NC(C)CCc1ccccc1 (stereo not given)	.	.	.	+	.
CCc1nnc(NC(=O)Cc2c[nH]c3ccccc23)s1	.	.	.	.	.
COc1cc(Cl)c(NS(=O)(=O)c2ccc(-c3ccc(=O)[nH]n3)o2)c(OC)c1	16	.	.	.	.
COC(=O)[C@]12C[C@H](CC(=O)NCC34CC5CC(CC(C5)C3)C4)C(=O)N(Cc3ccc4c(c3)OCO4)C1=C[C@H](C(C)(C)C)O[C@@H]2C	/	.	/	/	/
CCOc1ccc(S(=O)(=O)Nc2nc3ccccc3nc2Nc2ccc(N3CCOCC3)cc2)cc1	15	.	.	.	.
